Screening results as filed in PubChem.
Hits are enriched below; roughly 5.4% of the tested compounds scored in any of these assays.
VACV Venus inh: inhibitors of vaccinia virus (Venus reporter) | Vaccinia virus Venus reporter expression, fluorescence | hit rate 0.46% among 330,000 | AID 720580 | Potency, µM (doses to about 36.5 µM), inactives show at the top dose activity change, negative = inhibition, hits mostly inhibitors; calls by dose curve; tested in A549 cells; also: nearly all actives have a fitted effect of over 30% in size
MARV entry inh: inhibitors of Marburg virus binding or cell entry. Marburg virus pseudotyped entry inhibition, cell reporter. Potency, µM (doses to about 37.8 µM), inactives show top-dose activity change, negative = inhibition, actives largely listed as inhibitors. hit rate 1.8% among 300,000. AID 540276; calls by dose curve; tested in HEK293 cells
LASV entry inh: Lassa virus entry inhibition. AID 540256. Lassa virus pseudotype entry inhibition, cell reporter. hit rate 1.2% among 300,000. Potency, µM (doses to about 37.9 µM), for the others: at the top dose activity change, negative = inhibition, hits mostly inhibitors; calls by dose curve; tested in HEK293 cells; also: nearly all actives have a fitted effect of over 50% in size
VACV mCherry inh: inhibitors of vaccinia virus infection (mCherry reporter signal) | Vaccinia virus mCherry reporter infection, fluorescence | Potency, µM (top dose mostly 36.5 µM), for inactives: at the highest dose activity change, negative = inhibition, actives largely listed as inhibitors | hit rate 0.63% among 310,000; calls by dose curve; tested in A549 cells; also: nearly all actives have a fitted effect of over 35% in size
FMDV inh: foot and mouth disease virus antiviral activity. hit rate 1.2% among 410,000. AID 1159524. Potency, µM (doses to about 57.9 µM), for inactives: top-dose activity change, negative = inhibition, most hits filed as inhibitors. FMDV antiviral cell-based qHTS; calls by dose curve; tested in HEK293T cells; also: read-out not given here; nearly all actives have a fitted effect of over 45% in size
Sm TGR inh: inhibitors of Schistosoma mansoni thioredoxin glutathione reductase; Q962Y6; purified TGR, DTNB reduction, TNB absorbance 405 nm; Potency, µM (top dose mostly 114 µM), for inactives: at the top dose activity change, negative = inhibition, hits mostly inhibitors; hit rate 3% among 360,000; AID 485364; active = well fitted inhibition curve with a large enough effect; inconclusive = small, poorly fitted or top-dose-only effect; inactive = no such curve, though single readings can be large or run the other way; also: nearly all actives have a fitted effect of over 60% in size
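Kinetic colorimetric format: TGR-catalysed, NADPH-driven DTNB reduction monitored via TNB absorbance. Enzyme dispensed at 20 nM; compound exposure 15 min at room temperature before reaction start.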
The depositor's hits bear a star; i = inactive; ? = inconclusive; . = no result shown; [ ] = dose if it differs, or a comment. % is scaled to controls: 0 for no effect and ±100 for the full control effect; potency is read from the fitted curve at half-maximal effect.

SMILES	VACV Venus inh	MARV entry inh	LASV entry inh	VACV mCherry inh	FMDV inh	Sm TGR inh
Cn1ncc(N=Cc2c(O)ccc3ccccc23)c1C(=O)Nc1cccc(Cl)c1	-2.1%	18.3µM*	?	?	-18.6%	-1.7%
Cc1cc(NC(=O)CSc2nc(-c3cccs3)cc(C(F)(F)F)n2)no1	-29.8%	?	?	-14.0%	.	3.0%
C[C@@H](C(=O)Nc1ccc2ccccc2c1)[C@H]1C[C@]1(C)[C@H](NS(=O)(=O)c1ccc(-c2ccccc2)cc1)c1ccccc1	-5.1%	11.6µM*	-20.6%	i	2.9%	-11.0%
Cc1ccnc(NC(c2ccccc2)c2ccc3cccnc3c2O)c1 (stereo unspecified)	?	?	?	?	-13.0%	.
CCOc1cc2sc(N3CCC(C(=O)Nc4ccc(C)cc4C)CC3)nc2cc1Br	-18.7%	?	.	-17.7%	40.4%	-1.0%
CC(C)(C)c1ccc(C(=O)N2CCC(c3noc(-c4ccc(S(=O)(=O)N5CCCC5)cc4)n3)CC2)cc1	?	-18.9%[46.1 µM]	-0.2%[46.1 µM]	?	-23.7%	8.0%
COc1cc2nc(N3CCCN(C)CC3)nc(N(C)C3CCN(C)CC3)c2cc1OC	10µM*	.	.	10µM*	.	.
NCC12CC3CC(C1)CC(c1ccc(Cl)cc1)(C3)C2	12.6µM*	.	.	?	-29.2%	6.1%
O=C(NC(=S)Nc1cc(C(F)(F)F)ccc1N1CCOCC1)c1ccco1	-24.9%	?	4.2%[46.1 µM]	-11.0%	-27.8%	11.2µM*
O=C(CNC(=O)c1ccccc1O)N/N=C/c1cc(Br)ccc1OC(=O)/C=C/c1ccco1	-22.4%	?	5.62µM*	?	-29.7%	?
Cc1cc(NC(=O)CC2CCCC2)n(-c2nc3ccccc3[nH]2)n1	?	?	?	?	-26.8%	22.4µM*
COc1ccc(CC(=O)Nc2cccc(-c3nnc(-c4ccco4)o3)c2)cc1	-22.4%	?	?	-29.3%	?	20.8%
CC(C)Cn1c(SC(C)C(=O)Nc2ccc3c(c2)OCCO3)nc2ccccc2c1=O (stereo unspecified)	-9.2%	?	11.6µM*	-4.8%	.	-1.2%
COc1ccccc1NC(c1cccnc1)c1ccc2cccnc2c1O (stereo unspecified)	-10.1%	?	?	-29.4%	-29.8%	0.0%
O=[N+]([O-])c1cccc(-c2cc(-c3cc(Br)ccc3O)[nH]n2)c1	?	?	?	?	28.2µM*	-14.2%
C(=NN1CCCCCC1)c1cccc2ccccc12	-2.7%	17.1%	16.6%	-9.3%	44.5%	.
CCOC(=O)N1CCC(NC(=O)CS(=O)Cc2nc(-c3ccc(OC)c(OC)c3)oc2C)CC1 (stereo unspecified)	.	5.3%	-10.6%	.	-9.0%	?
Cc1cc(C)n(C(=O)c2c([N+](=O)[O-])c(C)nn2C)n1	.	19.1%	-18.0%	.	-2.7%	9.8%
CCN(CC)c1ccc(/C=C(\C#N)c2ccccn2)cc1	-9.9%	?	5.8µM*	i	-44.1%	-6.7%
CCCC(c1nnnn1CS(=O)(=O)c1ccc(C)cc1)N1CCN(c2ccccc2)CC1 (stereo unspecified)	-23.3%	?	11.2µM*	-5.5%	-11.9%	0.9%
CCOC(=O)NN=C1C[C@@H](O)[C@@H](O)[C@@H]2[C@H]3C(=O)N([C@@H](C)c4ccccc4)C(=O)[C@@H]3CC[C@@H]12	.	-22.4%[14.2 µM]	.	.	.	.
COc1ccc2[nH]c(C)c(C(=O)CN(C)C)c2c1	-15.4%	2.1%	-0.9%	-1.1%	.	39.8µM*
O=C(CN(C1CCCCC1)S(=O)(=O)c1ccccc1)NCc1ccco1	-14.4%	-0.7%	-25.4%	-20.9%	.	0.0%
Cc1ccc(-c2cc(C(=O)N(C)CC(=O)Nc3ccccc3Br)c3ccccc3n2)o1	-19.0%	?	-17.0%	-11.4%	2.1%	15.8µM*
CCN(CC)c1ccc(/C=C/c2sc3ccccc3[n+]2CCCCI)cc1	i	.	.	i	.	.
SMILES	VACV Venus inh	MARV entry inh	LASV entry inh	VACV mCherry inh	FMDV inh	Sm TGR inh
CCCNC(=O)CS(=O)Cc1nc(-c2ccccc2C)oc1C (stereo unspecified)	-18.5%	.	.	i	0.0%	50.1µM*
Cc1cc2c(c(=O)n1Cc1ccccc1)[C@H]1O[C@](CCCCN3C(=O)c4ccccc4C3=O)(Cc3c1ccc1ccccc31)O2	.	-10.9%[14.2 µM]	.	.	.	.
COC(=O)C(C)NC(=O)N1CCN(c2nnc(C)c3c(C)n(-c4ccc(Cl)cc4)nc23)CC1 (stereo unspecified)	-25.2%	.	-2.7%[46.1 µM]	?	?	7.4%
COC(=O)CSc1nnc(-c2ccc(S(=O)(=O)N3CCCC3)cc2)o1	-4.1%	3.5%[46.1 µM]	13.3%	5.6%	0.3%	3.5%
O=C(Cn1cc(/C=C\[N+](=O)[O-])c2ccccc21)Nc1ccccc1	16.7%	?	?	14.2%	12.6µM*	39.5%
O=C(NCC1CCC2(CCN(Cc3c[nH]c4ccccc34)CC2)O1)C1CCOCC1 (stereo unspecified)	-1.7%	.	.	1.9%	4.3%	.
Cn1c(=O)oc2cc(S(=O)(=O)Nc3ccc4c(c3)OCCO4)ccc21	.	5.1%	0.9%	.	-19.9%	-8.7%
CCC(C)NC(=O)C1CCN(C(=O)c2cc3sccc3n2Cc2ccc(Cl)cc2)CC1 (stereo unspecified)	?	?	.	-29.6%	14.1µM*	9.8%
Cc1cc(N/N=C/c2ccccc2[N+](=O)[O-])nc(-n2nc(C)cc2C)n1	?	?	?	10µM*	?	9.2%
CC(NC(=O)/C=C/c1ccco1)c1nc2ccccc2n1Cc1ccccc1F (stereo unspecified)	?	-8.2%	-10.2%	0.6%	-9.6%	35.5µM*
O=C(CCNc1cccc(C(F)(F)F)c1)c1ccco1	-15.2%	-2.9%	11.9%	i	4.1%	3.55µM*
O=C(NC1CCCCC1)N1CCC(c2nc(-c3ccc(S(=O)(=O)N4CCCC4)cc3)no2)CC1	-1.4%	-2.5%	10µM*	-12.4%	?	-25.2%
O=C(CS(=O)(=O)c1ccccc1)Nc1nc(-c2ccc(F)cc2)cs1	.	.	.	.	?	5.0%
O=C(NCCc1ccccc1)C(c1cccs1)N(C(=O)CCl)c1ccc(Cl)cc1 (stereo unspecified)	?	?	17.8µM*	?	35.5µM*	1.12µM*
COc1ccc(C(CNC(=O)c2cccc(NS(=O)(=O)c3ccccc3)c2)N2CCCC2)cc1 (stereo unspecified)	.	.	.	.	-4.9%	.
Cc1cc(NC(c2ccc(Cl)cc2)c2ccc3cccnc3c2O)no1 (stereo unspecified)	?	?	?	.	-18.6%	12.6µM*
COc1ccc(-c2cnnn2-c2ccc(NC(=O)c3ccccc3OC)cc2)cc1	-11.9%	.	-21.0%[46.1 µM]	-13.7%	-18.7%	-0.8%
COc1cc(C2c3cc4c(cc3OC(NNC(N)=S)C2C)OCO4)cc(OC)c1OC (stereo unspecified)	?	?	?	2.82µM*	-18.5%	.
COc1cccc(-n2c(-c3ccco3)nc3c(cnn3-c3ccccc3C)c2=O)c1	-3.4%	?	?	-13.7%	14.1µM*	-0.9%
Cc1ccc(N2CC(NC(=O)Cc3cccs3)CC2=O)cc1C (stereo unspecified)	-4.1%[7.34 µM]	.	-4.4%[46.1 µM]	-1.6%[7.34 µM]	2.4%	0.0%
